Measurements: PubChem BioAssay AID1159580 (chemical genetic matrix, 2015)
The campaign covered roughly 5,500 compounds. About 2,000 (36%) were called active. About 18% were inconclusive and are not listed. No stated cut-off is given here; in the data, active means normalized growth mostly below about 0.91 (no sharp cut-off); inconclusive means no clear call, values can overlap the other calls; inactive means mostly above about 0.92. The list shows a part of the results.

Assay: chemical genetic growth profiling, strain panel (AID 1159580);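 further: tested at 20 µM; growth read once vehicle control cultures reached saturation at 30 °C; 1 = growth at the plate median or of vehicle wells; lower values mean less growth of the strain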
Settings: growth OD

Measured: normalized growth

Cc1cc(C)cc(OCC2CNC(=O)O2)c1 (configuration not stated)
inactive: S. cerevisiae deletion strains, locus YJR075W, strain HOC1, active compounds read low 1.01 | S. cerevisiae deletion strains, locus YKL009W, strain mrt4, active compounds read low 1.02 | S. cerevisiae deletion strains, locus YKL068W, active compounds read low 1.02 | S. cerevisiae deletion strains, locus YKL085W, strain MDH1 (second series), active compounds read low 1.01 | S. cerevisiae deletion strains, locus YKL085W, strain MDH1, active compounds read low 1.01 | S. cerevisiae deletion strains, locus YKL160W, strain elf1, active compounds read low 0.973 | S. cerevisiae deletion strains, locus YKL190W, strain CNB1, active compounds read low 1.01 | S. cerevisiae deletion strains, locus YKR001C, strain vps1, active compounds read low 1.01 | S. cerevisiae deletion strains, locus YKR026C, strain gcn3, active compounds read low 0.978 | S. cerevisiae deletion strains, locus YKR091W, strain srl3, active compounds read low 0.985 | S. cerevisiae deletion strains, locus YLL001W, strain dnm1, active compounds read low 0.976 | S. cerevisiae deletion strains, locus YLL026W, active compounds read low 0.988 | S. cerevisiae deletion strains, locus YLL041C, strain sdh2, active compounds read low 0.972 | S. cerevisiae deletion strains, locus YLR027C, strain aat2, active compounds read low 0.985 | S. cerevisiae deletion strains, locus YLR039C, strain RIC1, active compounds read low 1.04 | S. cerevisiae deletion strains, locus YLR058C, strain SHM2, active compounds read low 1.01 | S. cerevisiae deletion strains, locus YLR102C, strain apc9, active compounds read low 1.02 | S. cerevisiae deletion strains, locus YLR113W, strain HOG1, active compounds read low 1.03 | S. cerevisiae deletion strains, locus YLR221C, strain rsa3, active compounds read low 0.966 | S. cerevisiae deletion strains, locus YLR258W, strain gsy2, active compounds read low 0.981 | S. cerevisiae deletion strains, locus YLR262C, strain YPT6 (second series), active compounds read low 0.962 | S. cerevisiae deletion strains, locus YLR262C, strain YPT6, active compounds read low 1.07 | S. cerevisiae deletion strains, locus YLR268W, strain sec22, active compounds read low 1.01 | S. cerevisiae deletion strains, locus YLR320W, strain mms22, active compounds read low 0.978 | S. cerevisiae deletion strains, locus YLR330W, strain CHS5, active compounds read low 1.01 | S. cerevisiae deletion strains, locus YLR342W, strain FKS1 (second series), active compounds read low 1.02 | S. cerevisiae deletion strains, locus YLR342W, strain FKS1, active compounds read low 0.982 | S. cerevisiae deletion strains, locus YLR357W, strain rsc2, active compounds read low 1.01 | S. cerevisiae deletion strains, locus YLR370C, strain arc18, active compounds read low 0.963 | S. cerevisiae deletion strains, locus YLR371W, strain rom2, active compounds read low 1.02 | S. cerevisiae deletion strains, locus YLR384C, strain iki3, active compounds read low 0.973 | S. cerevisiae deletion strains, locus YLR418C, strain cdc73, active compounds read low 1.02 | S. cerevisiae deletion strains, locus YML016C, strain PPZ1, active compounds read low 1.01 | S. cerevisiae deletion strains, locus YML032C, strain rad52, active compounds read low 1.02 | S. cerevisiae deletion strains, locus YML120C, strain ndi1, active compounds read low 0.984 | S. cerevisiae deletion strains, locus YML124C, strain tub3, active compounds read low 1 | S. cerevisiae deletion strains, locus YMR058W, strain fet3, active compounds read low 0.95 | S. cerevisiae deletion strains, locus YMR078C, strain ctf18, active compounds read low 1.02 | S. cerevisiae deletion strains, locus YMR125W, strain sto1, active compounds read low 0.979 | S. cerevisiae deletion strains, locus YMR129W, active compounds read low 0.984 | S. cerevisiae deletion strains, locus YMR205C, strain PFK2, active compounds read low 0.97 | S. cerevisiae deletion strains, locus YMR223W, strain ubp8, active compounds read low 1.02 | S. cerevisiae deletion strains, locus YMR231W, strain pep5, active compounds read low 0.964 | S. cerevisiae deletion strains, locus YMR263W, strain SAP30, active compounds read low 1.01 | S. cerevisiae deletion strains, locus YMR307W, strain GAS1, active compounds read low 1.03 | S. cerevisiae deletion strains, locus YNL067W, strain RPL9B, active compounds read low 1.02 | S. cerevisiae deletion strains, locus YNL071W, strain lat1, active compounds read low 0.983 | S. cerevisiae deletion strains, locus YNL128W, strain TEP1, active compounds read low 1.01 | S. cerevisiae deletion strains, locus YNL153C, strain GIM3, active compounds read low 1 | S. cerevisiae deletion strains, locus YNL183C, strain NPR1, active compounds read low 0.98 | S. cerevisiae deletion strains, locus YNL209W, strain ssb2, active compounds read low 0.969 | S. cerevisiae deletion strains, locus YNL233W, strain BNI4, active compounds read low 1 | S. cerevisiae deletion strains, locus YNL248C, strain rpa49, active compounds read low 0.976 | S. cerevisiae deletion strains, locus YNL250W, strain rad50, active compounds read low 1.02 | S. cerevisiae deletion strains, locus YNL271C, strain bni1, active compounds read low 1.02 | S. cerevisiae deletion strains, locus YNL298W, strain CLA4, active compounds read low 1.02 | S. cerevisiae deletion strains, locus YNL307C, strain MCK1, active compounds read low 1.01 | S. cerevisiae deletion strains, locus YNL322C, strain KRE1 (second series), active compounds read low 0.975 | S. cerevisiae deletion strains, locus YNL322C, strain KRE1, active compounds read low 1.01 | S. cerevisiae deletion strains, locus YNR049C, strain mso1, active compounds read low 0.983 | S. cerevisiae deletion strains, locus YNR052C, strain pop2, active compounds read low 1.02 | S. cerevisiae deletion strains, locus YOL006C, strain TOP1, active compounds read low 1.03 | S. cerevisiae deletion strains, locus YOL012C, strain htz1 1.42 | S. cerevisiae deletion strains, locus YOL147C, strain pex11, active compounds read low 1.01 | S. cerevisiae deletion strains, locus YOR001W, strain rrp6, active compounds read low 0.984 | S. cerevisiae deletion strains, locus YOR061W, strain CKA2, active compounds read low 1.01 | S. cerevisiae deletion strains, locus YOR069W, strain VPS5, active compounds read low 1.02 | S. cerevisiae deletion strains, locus YOR070C, strain gyp1, active compounds read low 0.969 | S. cerevisiae deletion strains, locus YOR080W, strain dia2, active compounds read low 0.991 | S. cerevisiae deletion strains, locus YOR083W, strain WHI5, active compounds read low 0.986 | S. cerevisiae deletion strains, locus YOR106W, strain vam3, active compounds read low 0.978 | S. cerevisiae deletion strains, locus YOR136W, strain idh2, active compounds read low 1.01 | S. cerevisiae deletion strains, locus YOR144C, strain elg1, active compounds read low 1.01 | S. cerevisiae deletion strains, locus YOR184W, strain ser1, active compounds read low 1.03 | S. cerevisiae deletion strains, locus YOR231W, strain MKK1, active compounds read low 1.05 | S. cerevisiae deletion strains, locus YOR265W, strain rbl2, active compounds read low 0.975 | S. cerevisiae deletion strains, locus YOR270C, strain vph1, active compounds read low 0.939 | S. cerevisiae deletion strains, locus YOR290C, strain snf2, active compounds read low 0.982 | S. cerevisiae deletion strains, locus YOR316C, strain cot1, active compounds read low 1.02 | S. cerevisiae deletion strains, locus YPL051W, strain arl3, active compounds read low 0.979 | S. cerevisiae deletion strains, locus YPL055C, strain LGE1, active compounds read low 1.02 | S. cerevisiae deletion strains, locus YPL078C, strain atp4, active compounds read low 0.973 | S. cerevisiae deletion strains, locus YPL106C, strain sse1, active compounds read low 0.969 | S. cerevisiae deletion strains, locus YPL240C, strain hsp82, active compounds read low 0.979 | S. cerevisiae deletion strains, locus YPL241C, strain CIN2, active compounds read low 1.01 | S. cerevisiae deletion strains, locus YPL256C, strain CLN2, active compounds read low 1.1 | S. cerevisiae deletion strains, locus YPR119W, strain clb2, active compounds read low 1.01 | S. cerevisiae deletion strains, locus YPR141C, strain kar3, active compounds read low 1.02 | S. cerevisiae deletion strains, locus YPR163C, strain tif3, active compounds read low 1.01 | S. cerevisiae deletion strains, locus YPR167C, strain met16, active compounds read low 1.01 | S. cerevisiae deletion strains, strain wtn01, active compounds read low 1.01 | S. cerevisiae strains, strain wild type, active compounds read low 1.01
